One may read the AC50 as the concentration giving half of the maximal activity seen.

Drawing on PubChem BioAssay (EPA / NIEHS), this text covers outcome and AC50 for 3 compounds.

The source made the active and inactive calls. Rule for the calls: active = hit-call score of the fitted dose curve at least 0.9, where 1 is the maximum; inactive = score below 0.9.

The nature of test [1]: APR_HepG2_NuclearSize_24hr: Apredica 24-hour HepG2 Assay for Nuclear Size (AID 2282907). The conditions noted are these: high-content imaging, actives raise or lower the signal. The essentials:
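Nuclear size is measured by fluorescence high-content imaging of Hoechst-labelled HepG2 nuclei after 24 hr of treatment (0.39–200 uM, 0.5% DMSO). Cells are fixed in 3.7% formaldehyde before staining, and DMSO serves as the baseline for bidirectional curve fitting.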

A short description of test [2]: APR_HepG2_CellLoss_24hr: Apredica 24-hour HepG2 Assay for Cell Loss (AID 2282908).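 Note: fit in both directions so a hit may be cell loss or gain.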 To be noted: high-content imaging. The essentials:
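Nuclear count serves as the viability measure: treated cells are fixed, permeabilized and labelled with Hoechst 33342, and six images per well are analysed to identify valid nuclei. Doses span 0.39–200 uM, and activity in either direction is scored against DMSO.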

Test [3] is described as follows: APR_HepG2_MicrotubuleCSK_24hr: Apredica 24-hour HepG2 Assay for Microtubule CSK Stabilty (AID 2282909). To be noted: HepG2 microtubule cytoskeleton imaging, actives raise or lower the signal. The essentials: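 Compounds were applied to HepG2 cells for 24 hours across 0.39–200 uM in duplicate, with final DMSO at 0.5% v/v. Fixed, permeabilized cells were labeled for alpha-tubulin and nuclei, and tubulin fluorescence was quantified by imaging, fitted bidirectionally against DMSO.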

The nature of test [4]: APR_HepG2_MitoticArrest_24hr: Apredica 24-hour HepG2 Assay for Mitotic Arrest (AID 2282910). To be noted: high-content imaging, actives raise or lower the signal. The essentials:
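HepG2, 24 hr dosing, 0.39–200 uM, 0.5% DMSO final. Formaldehyde-fixed, Triton-permeabilised, anti-phospho-histone H3 plus Hoechst. ArrayScan imaging at 20x; bidirectional fit vs DMSO baseline.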

Test [5] in a line: APR_HepG2_MitoMembPot_24hr: Apredica 24-hour HepG2 Assay for Mitochondrial Membrane Potential (AID 2282911). The conditions noted are these: imaging, actives raise or lower the signal. The essentials: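 HepG2 human liver cells were exposed 24 hr to compounds at 0.39–200 uM (final DMSO 0.5% v/v) in duplicate. MitoTracker Red CMXRos (250 nM, 30 min) was loaded before formaldehyde fixation; fluorescence was imaged by ArrayScan HCS and fitted bidirectionally versus DMSO.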

Test [6] is described as follows: APR_HepG2_MitoMass_24hr: Apredica 24-hour HepG2 Assay for Mitochondrial Mass (AID 2282912). The conditions noted are these: high-content imaging, actives raise or lower the signal. The essentials:
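After 24 hr of treatment at 0.39 to 200 uM, HepG2 cells take up 250 nM MitoTracker Red CMXRos for 30 min and are then fixed with 3.7% formaldehyde. Per-well images are quantified, and any change in either direction is scored against solvent.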

Test [7] in a line: APR_HepG2_p53Act_24hr: Apredica 24-hour HepG2 Assay for p53 Activation (AID 2282913).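 Note: p53 protein immunofluorescence averaged per cell in HepG2 with Hoechst nuclei.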 To be noted: high-content imaging, actives raise or lower the signal. The essentials:
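HepG2 cells exposed 24 hr to compounds at 0.39–200 uM (10 concentrations, duplicate), final DMSO 0.5% v/v. After formaldehyde fixation and Triton permeabilization, p53 was immunolabeled (sheep anti-p53, Cy5 secondary) with Hoechst 33342 nuclear counterstain, then imaged by high-content fluorescence microscopy.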

Test [8] in a line: APR_HepG2_CellCycleArrest_72hr: Apredica 72-hour HepG2 Assay for Cell Cycle Arrest (AID 2282914). The conditions noted are these: high-content imaging, actives raise or lower the signal. The essentials: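 HepG2 cells were exposed to compounds at 0.39–200 uM (0.5% v/v DMSO final, duplicates) for 72 hr, fixed in 3.7% formaldehyde, permeabilized and stained with Hoechst 33342. Nuclear DNA content was quantified by high-content imaging; gain or loss of signal was fitted bidirectionally against DMSO.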

A short description of test [9]: APR_HepG2_CellLoss_72hr: Apredica 72-hour HepG2 Assay for Cell Loss (AID 2282915). The conditions noted are these: high-content imaging. The essentials: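 HepG2 cells exposed 72 h to compound at 0.39–200 uM (10 concentrations, duplicate) in 0.5% DMSO. Fixed with 3.7% formaldehyde and Hoechst 33342-stained. Imaged at 20x; nuclear count gives cell number, fitted bidirectionally versus DMSO.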

The nature of test [10]: APR_HepG2_P-H2AX_72hr: Apredica 72-hour HepG2 Assay for H2AX Phosphorylation (AID 2282916).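 Note: phospho-histone H2A.x immunostain intensity per cell marking DNA damage.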 To be noted: imaging, actives raise or lower the signal. The essentials: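 Human hepatoma HepG2 cells are dosed across ten concentrations (0.39 to 200 uM, 0.5% v/v DMSO) and incubated 72 hr. Phospho-histone H2A.x is then detected by antibody staining alongside c-Jun and Hoechst, and quantified by automated fluorescence imaging.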

Test [11] can be described thus: APR_HepG2_MitoMembPot_72hr: Apredica 72-hour HepG2 Assay for Mitochondrial Membrane Potential (AID 2282917). The conditions noted are these: imaging, actives raise or lower the signal. The essentials: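 HepG2 cells dosed 72 hr with compound at 0.39–200 uM in duplicate, 0.5% v/v DMSO final. Mitochondria stained with 250 nM MitoTracker Red CMXRos for 30 min before formaldehyde fixation, imaged by high-content fluorescence; bidirectional fit versus DMSO.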

A short description of test [12]: APR_HepG2_MitoticArrest_72hr: Apredica 72-hour HepG2 Assay for Mitotic Arrest (AID 2282918). The conditions noted are these: high-content imaging, actives raise or lower the signal. The essentials: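 HepG2 cells were exposed for 72 hr to compound at 0.39–200 uM (10 concentrations, duplicate) in 0.5% v/v DMSO, fixed in 3.7% formaldehyde, immunostained for phospho-histone H3 with Hoechst 33342 and imaged by high-content fluorescence; bidirectional fits versus DMSO.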

Test [13] can be described thus: APR_HepG2_MicrotubuleCSK_72hr: Apredica 72-hour HepG2 Assay for Microtubule CSK Stabilty (AID 2282919). The conditions noted are these: HepG2 microtubule cytoskeleton, high-content imaging, actives raise or lower the signal. The essentials: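 HepG2, 72 hr cmpd exposure, 0.39–200 uM (10 pts, duplicate), 0.5% DMSO. 3.7% formaldehyde fix, 0.5% Triton perm, anti-alpha-tubulin/Cy5 plus Hoechst. HCS fluorescence intensity; bidirectional fit vs DMSO baseline; taxol as positive control.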

Test [14] can be described thus: APR_HepG2_P-H2AX_24hr: Apredica 24-hour HepG2 Assay for H2AX Phosphorylation (AID 2282920). The conditions noted are these: high-content imaging, actives raise or lower the signal. The essentials: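 HepG2 human liver cells were exposed for 24 hr to compounds at 0.39–200 uM in duplicate, with 0.5% v/v DMSO final. Fixed cells were immunostained for phospho-histone H2A.x plus Hoechst 33342, imaged by HCS fluorescence, and fitted bidirectionally against DMSO.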

Test [15] is described as follows: APR_HepG2_StressKinase_72hr: Apredica 72-hour HepG2 Assay for Stress Kinase (AID 2282921). The conditions noted are these: HepG2 stress kinase (phospho-c-Jun) imaging, actives raise or lower the signal. The essentials:
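After a 72 h compound treatment spanning 0.39 to 200 uM, formaldehyde-fixed cells are labelled for phosphorylated c-Jun and nuclei, imaged by automated fluorescence microscopy, and activity is fitted in both directions relative to DMSO controls.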

Test [16] can be described thus: APR_HepG2_StressKinase_24hr: Apredica 24-hour HepG2 Assay for Stress Kinase (AID 2282922). To be noted: HepG2 stress kinase (phospho-c-Jun) imaging, actives raise or lower the signal. The essentials: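 Read-out: phospho-c-Jun immunofluorescence (Cy3 secondary) quantified by high-content imaging at 20x, nuclei defined by Hoechst 33342. Human HepG2 liver cells dosed 24 hr, 0.39–200 uM, DMSO 0.5% v/v; gain or loss of signal fitted relative to DMSO.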

Test [17] in a line: APR_HepG2_p53Act_72hr: Apredica 72-hour HepG2 Assay for p53 Activation (AID 2282923).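 Note: average cellular p53 protein immunofluorescence intensity in HepG2 cells.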 The conditions noted are these: high-content imaging, actives raise or lower the signal. The essentials: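 Imaging-based endpoint: after 72 hr compound exposure (up to 200 uM, 0.5% DMSO), fixed and permeabilized monolayers were labelled with anti-p53 antibody and imaged; signal change in either direction was fitted relative to DMSO controls.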

The nature of test [18]: APR_HepG2_MitoMass_72hr: Apredica 72-hour HepG2 Assay for Mitochondrial Mass (AID 2282924).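 Note: MitoTracker Red CMXRos stain intensity per cell imaged as mitochondrial mass.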 The conditions noted are these: high-content imaging, actives raise or lower the signal. The essentials: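 Read-out: MitoTracker Red fluorescence intensity from automated imaging (20x, six fields per well) in human HepG2 liver cells. Dosing ran 72 hr, 0.39–200 uM, 0.5% DMSO; bidirectional curve fitting versus DMSO baseline.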

A short description of test [19]: APR_HepG2_NuclearSize_72hr: Apredica 72-hour HepG2 Assay for Nuclear Size (AID 2282925). To be noted: high-content imaging, actives raise or lower the signal. The essentials: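 Read-out: nuclear diameter from Hoechst 33342 images (ArrayScan, 20x, six fields/well), via cell-cycle image analysis. HepG2 were dosed 0.39–200 uM for 72 hr in 0.5% DMSO. Bidirectional fit relative to DMSO.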

Regarding `Oc1ccc(C(c2ccc(O)cc2)C(Cl)(Cl)Cl)cc1`, the call in test [1], in test [3], in [4], in test [5], in test [6] and in test [7] was inactive. For the same compound, the result in test [8], in [10], in [11], in test [13], in test [14] and in [15] was inactive. Also, the compound was called inactive in test [16], in test [17], in test [18] and in [19]. In addition, the results for the AC50 in test [2], in test [9] and in [12] were 135 µM (active), 33.4 µM (active) and 85.6 µM (active), respectively.
With `CC(=O)[C@H]1CC[C@H]2[C@@H]3CCC4=CC(=O)CC[C@]4(C)[C@H]3CC[C@]12C`, the compound was classed as inactive in [1], in [5], in test [11], in [13], in test [15] and in [16]. Also, the outcome in [18] and in test [19] was inactive. The AC50 is 101 µM (active) in [2]; 104 µM (active) in [3]; 100 µM (active) in test [4]; 106 µM (active) in test [6]; 94.1 µM (active) in test [7]; 165 µM (active) in test [8]. Moreover, the AC50 was 95.6 µM (active) in test [9], 94.1 µM (active) in [10], 81.6 µM (active) in test [12] and 116 µM (active) in test [14].
On to `CC(=O)S[C@@H]1CC2=CC(=O)CC[C@]2(C)[C@H]2CC[C@@]3(C)[C@@H](CC[C@@]34CCC(=O)O4)[C@H]12`, for which the compound was classed as inactive in test [1], in test [3], in [13] and in test [19]. Further, the AC50 in test [2] was 54.6 µM (active); in test [4] it was 30.2 µM (active); in test [5], 82.3 µM (active); in test [6], 29.1 µM (active); in [7], 54.7 µM (active); in test [8], 44.1 µM (active). Besides, the AC50 in test [9] is 39.3 µM (active); in test [10] it was 35 µM (active); in test [11] it was 100 µM (active); in test [12], 53.6 µM (active); in test [14], 46.4 µM (active); in [15] it was 49.3 µM (active). Further, the AC50 was 48.6 µM (active) in [16] and 96.8 µM (active) in [18].
